Measurements published in PMC5540273 (PLoS ONE, 2017).

Legend:
Details in all cases: concentration: 1 μM, replicates: in singlicate; n = 1
[1] = system: JAK1(JH2domain-pseudokinase)
[2] = system: JAK2(JH1domain-catalytic)
[3] = system: JAK3(JH1domain-catalytic)
JNK1 = system: T1, JNK1
T1 construct: gene MAPK8

JNK2 = system: T2, JNK2
T2 construct: gene MAPK9

JNK3 = system: T3, JNK3
T3 construct: gene MAPK10

KIT-autoinhibited = system: KIT-autoinhibited
KIT = system: KIT
LATS1 = system: LATS1
LATS2 = system: LATS2
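Note: KINOMEscan kinase panel screen.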

Compound | %Inh [1] [%] | %Inh [2] [%] | %Inh [3] [%] | %Inh (JNK1) [%] | %Inh (JNK2) [%] | %Inh (JNK3) [%] | %Inh (KIT-autoinhibited) [%] | %Inh (KIT) [%] | %Inh (LATS1) [%] | %Inh (LATS2) [%]
CN(c1ccc2c(c1)nc(NCc1ccccc1)n2C)c1ccnc(Nc2ccc(CS(C)(=O)=O)cc2)n1.Cl [GW811603] | 0 | 60 | 99.2 | 65 | 40 | 47 | 80 | 100 | 0 | 0
N#Cc1cnc2cc(-c3cnc(CNCCN4CCOCC4)s3)ccc2c1Nc1ccc(Oc2ccccc2)cc1 [GW664114] | 0 | 0 | 0 | 13 | 6 | 0 | 0 | 19 | 0 | 3
Cc1ccc(O)cc1Nc1ccnc2cc(-c3ccc(CN4CCCCC4)o3)ccc12 [GW557777] | 7 | 0 | 15 | 0 | 0 | 0 | 56 | 100 | 0 | 22
O=C(Nc1c(F)cccc1F)c1cc(C(=O)c2ccccc2F)c[nH]1 [GSK1326180] | 0 | 0 | 0 | 4 | 17 | 0 | 0 | 9 | 0 | 0
Cc1cccc(Nc2nc(N[C@H]3CCCC[C@H]3N)ncc2C(N)=O)c1.Cl [GSK986310] | 91.4 | 87 | 80 | 62 | 36 | 27 | 0 | 37 | 18 | 7
CC(C)c1nc(-c2ccc(F)c(NS(=O)(=O)c3c(F)cccc3F)c2)c(-c2ccnc(Nc3ccc(N4CCOCC4)nc3)n2)s1 [GSK1804250] | 0 | 4 | 69 | 32 | 70 | 77 | 0 | 97.8 | 0 | 0
COc1cccc(CC(=O)N2CCc3cc(-c4cn(C)c5ncnc(N)c45)ccc32)c1 [GSK2608899] | 0 | 0 | 0 | 4 | 16 | 3 | 11 | 100 | 0 | 10
Cl.N#CCc1ccc(Nc2nccc(Nc3ccc(Oc4ccccc4)cc3)n2)cc1 [GW639905] | 0 | 85 | 0 | 38 | 31 | 23 | 0 | 97.4 | 5 | 0
O=C(Nc1n[nH]c2cc(-c3cccs3)ccc12)C1CC1 [SB-731284] | 22 | 40 | 0 | 57 | 33 | 48 | 39 | 58 | 0 | 5
CN(C)CCOc1ccc(-c2cc(-c3ccc(Cl)c(O)c3)c(-c3ccncc3)[nH]2)cc1.Cl.Cl [SB-684387] | 23 | 33 | 10 | 3 | 34 | 36 | 2 | 5 | 0 | 30
Cc1ccc(C)c(NC(=O)Nc2ccc(C)c(-c3ccc(C(=O)Nc4ccncc4)cc3)c2)c1 [GSK1398473] | 0 | 0 | 0 | 15 | 14 | 6 | 0 | 99.9 | 3 | 0
Cc1ccc(O)cc1Nc1ccnc2ccc(C(C)(C)C)cc12 [GW856805] | 20 | 64 | 0 | 43 | 29 | 15 | 22 | 96.9 | 0 | 0
Cn1cc(-c2ccc3c(c2)CCN3C(=O)Cc2cc(F)cc(F)c2F)c2c(N)ncnc21 [GSK2634140] | 0 | 11 | 0 | 15 | 24 | 4 | 0 | 99.1 | 80 | 7
Cn1cc(-c2ccc3c(c2)CCN3C(=O)Cc2cc(F)cc(C(F)(F)F)c2)c2c(N)ncnc21 [GSK2635225] | 3 | 10 | 0 | 0 | 13 | 0 | 16 | 100 | 0 | 4
O=C(O)C(F)(F)F.O=c1[nH]ccc2nc(N[C@@H]3CCNC3)nc(Nc3ccc4c(c3)S(=O)(=O)CC4)c12 [GSK2181306] | 98 | 98.4 | 100 | 83 | 54 | 78 | 0 | 73 | 51 | 80
CCn1c(-c2nonc2N)nc2c(-c3ccccc3)ncc(OCCCN)c21.O=C(O)C(F)(F)F.O=C(O)C(F)(F)F [GSK260205] | 71 | 3 | 0 | 26 | 85 | 85 | 0 | 41 | 100 | 93.8
Cc1cccc(Nc2nc(NCCN)ncc2C(N)=O)c1 [GSK1292139] | 96.6 | 54 | 0 | 43 | 4 | 23 | 9 | 72 | 0 | 76
